Laboratory results taken from PubChem BioAssay (NCATS).
Results filed as inconclusive are left out. Active and inactive are the calls of the source. The call rests on the fitted dose curve; in most records, active means well fitted inhibition curve with a large enough effect; inconclusive means small, poorly fitted or top-dose-only effect; inactive means flat fitted curve, though single readings scatter.

How the values were obtained:
NIH3T3 [1] = assay: Cytotoxic Profiling of Annotated Libraries Using Quantitative High-Throughput Screening (AID 1296008); conditions: Five cell lines viability, CellTiter-Glo ATP luminescence, 48-72 h; max response: active compounds read low
Summary of the method: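 Cytotoxicity was measured as CellTiter-Glo ATP luminescence, read after 10 min at room temperature. Compound treatment of the cells lasted 48 or 72 hr at 37 degrees Celsius in a qHTS format.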

HACAT = assay: qHTS assay to identify novel small-molecules to repurpose for Merkel cell carcinoma treatment (AID 1296009); conditions: MCC and control cell lines, CellTiter-Glo viability, 72 h; at 44.8 µM (top of the series) unless noted; further: potency means the concentration at half of the fitted maximal effect
Summary of the method: (§1)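 After compound transfer in DMSO, plates were kept 72 hr at 37 degree celsius. Luminescent ATP signal from CellTiter-Glo served as viability measure, normalized against DMSO and no-cell controls.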

MCC-13 = assay: as above; conditions: MCC and control cell lines, CellTiter-Glo viability, 72 h; series mostly up to 46 µM
Summary of the method: as §1

MCC-26 = assay: as above; conditions: MCC and control cell lines, CellTiter-Glo viability, 72 h; series mostly up to 46 µM
Summary of the method: as §1

MKL-1 = assay: as above; conditions: MCC and control cell lines, CellTiter-Glo viability, 72 h; series mostly up to 46 µM
Summary of the method: as §1

MKL-2 = assay: as above; conditions: MCC and control cell lines, CellTiter-Glo viability, 72 h; series mostly up to 46 µM
Summary of the method: as §1

NIH3T3 [2] = assay: as above; conditions: MCC and control cell lines, CellTiter-Glo viability, 72 h; at 44.8 µM (top of the series) unless noted
Summary of the method: as §1

UISO = assay: as above; conditions: MCC and control cell lines, CellTiter-Glo viability, 72 h; series mostly up to 46 µM
Summary of the method: as §1

WaGa = assay: as above; conditions: MCC and control cell lines, CellTiter-Glo viability, 72 h; series mostly up to 46 µM
Summary of the method: as §1

HEK293T = assay: as above; conditions: MCC and control cell lines, CellTiter-Glo viability, 72 h; at 44.8 µM (top of the series) unless noted
Summary of the method: as §1
Further: nearly all actives have a fitted effect of over 60% in size.
On the % scale 0 is the no-effect control and ±100 the full control effect.

NS(=O)(=O)c1cc(C(=O)NN2C[C@H]3[C@H]4CCC(C4)[C@H]3C2)ccc1Cl
inactive: outcome (NIH3T3 [1]) | outcome (HACAT) | Potency (MCC-13) | Potency (MCC-26) | Potency (MKL-1) | Potency (MKL-2) | outcome (NIH3T3 [2]) | Potency (UISO) | Potency (WaGa)

Cc1cccc(C)c1NC(=O)c1ccc(N)cc1
inactive: outcome (NIH3T3 [1]) | outcome (HACAT) | Potency (MCC-13) | Potency (MCC-26) | Potency (MKL-1) | Potency (MKL-2) | outcome (NIH3T3 [2]) | Potency (UISO) | Potency (WaGa)

O=C(Oc1ccccc1)c1ccccc1O
inactive: max response (NIH3T3 [1]) 3.3% | outcome (HACAT) | outcome (HEK293T) | Potency (MCC-13) | Potency (MCC-26) | Potency (MKL-1) | Potency (MKL-2) | Potency (UISO) | Potency (WaGa)

O=C(c1ccco1)N1CCNCC1
inactive: max response (NIH3T3 [1]) 4.52% | outcome (HACAT) | outcome (HEK293T) | Potency (MCC-13) | Potency (MCC-26) | Potency (MKL-1) | Potency (MKL-2) | Potency (UISO) | Potency (WaGa)

O=C(CCCl)NCc1ccccc1
inactive: outcome (NIH3T3 [1]) | outcome (HACAT) | Potency (MCC-13) | Potency (MCC-26) | Potency (MKL-1) | Potency (MKL-2) | outcome (NIH3T3 [2]) | Potency (UISO) | Potency (WaGa)

O=C(O)CCCC[P+](c1ccccc1)(c1ccccc1)c1ccccc1
inactive: max response (NIH3T3 [1]) 3.89% | outcome (HACAT) | outcome (HEK293T) | Potency (MCC-13) | Potency (MCC-26) | Potency (MKL-1) | Potency (MKL-2) | Potency (UISO) | Potency (WaGa)

CN1CCC(=C2c3ccccc3CCc3cccnc32)CC1
inactive: outcome (NIH3T3 [1]) | outcome (HACAT) | Potency (MCC-13) | Potency (MCC-26) | Potency (MKL-1) | Potency (MKL-2) | outcome (NIH3T3 [2]) | Potency (UISO) | Potency (WaGa)

CC(C)=CCC/C(C)=C/CC/C(C)=C/CCC(=O)OC/C=C(\C)CCC=C(C)C
inactive: outcome (NIH3T3 [1]) | outcome (HACAT) | Potency (MCC-13) | Potency (MCC-26) | Potency (MKL-1) | Potency (MKL-2) | outcome (NIH3T3 [2]) | Potency (UISO) | Potency (WaGa)

CCCCCOc1ccc(C2SC(=O)NC2=O)cc1OCC (centres undefined)
inactive: outcome (NIH3T3 [1]) | outcome (HACAT) | Potency (MCC-13) | Potency (MCC-26) | Potency (MKL-1) | Potency (MKL-2) | outcome (NIH3T3 [2]) | Potency (UISO) | Potency (WaGa)

O=c1[nH]c2ccccc2c(=O)n1CCCl
inactive: outcome (NIH3T3 [1]) | outcome (HACAT) | Potency (MCC-13) | Potency (MCC-26) | Potency (MKL-1) | Potency (MKL-2) | outcome (NIH3T3 [2]) | Potency (UISO) | Potency (WaGa)

O=C(CCOCCOCCOCCOCCC(=O)Nc1c(I)cc(I)c(C(=O)O)c1I)Nc1c(I)cc(I)c(C(=O)O)c1I
inactive: max response (NIH3T3 [1]) 0.931% | outcome (HACAT) | outcome (HEK293T) | Potency (MCC-13) | Potency (MCC-26) | Potency (MKL-1) | Potency (MKL-2) | Potency (UISO) | Potency (WaGa)

CC(=O)O[C@@H]1CC2C3CCc4cc(OC(=O)c5ccccc5)ccc4C3CCC2(C)[C@H]1OC(C)=O (some centres undefined)
inactive: max response (NIH3T3 [1]) 3.57% | outcome (HACAT) | outcome (HEK293T) | Potency (MCC-13) | Potency (MCC-26) | Potency (MKL-1) | Potency (MKL-2) | Potency (UISO) | Potency (WaGa)

Cc1cc(CCCOc2c(C)cc(-c3noc(C(F)(F)F)n3)cc2C)on1
inactive: outcome (NIH3T3 [1]) | outcome (HACAT) | Potency (MCC-13) | Potency (MCC-26) | Potency (MKL-1) | Potency (MKL-2) | outcome (NIH3T3 [2]) | Potency (UISO)

CCOC(=O)NNc1ccc(N(CC)CC(C)O)nn1 (centres undefined)
inactive: max response (NIH3T3 [1]) 4.97% | outcome (HACAT) | outcome (HEK293T) | Potency (MCC-13) | Potency (MCC-26) | Potency (MKL-1) | Potency (UISO) | Potency (WaGa)

O=C(O)c1cn(C2CC2)c2cc(Cl)c(F)cc2c1=O
inactive: outcome (NIH3T3 [1]) | outcome (HACAT) | Potency (MCC-13) | Potency (MCC-26) | Potency (MKL-1) | Potency (MKL-2) | outcome (NIH3T3 [2]) | Potency (UISO) | Potency (WaGa)

COC(=O)c1cc(S(N)(=O)=O)ccc1OC
inactive: outcome (NIH3T3 [1]) | outcome (HACAT) | Potency (MCC-13) | Potency (MCC-26) | Potency (MKL-1) | Potency (MKL-2) | outcome (NIH3T3 [2]) | Potency (UISO) | Potency (WaGa)

COc1ccccc1N1CCN(CCN2C(=O)CC3(CCCC3)CC2=O)CC1
inactive: outcome (NIH3T3 [1]) | outcome (HACAT) | outcome (HEK293T) | outcome (NIH3T3 [2])

CN(C)CCN(Cc1ccsc1)c1ccccn1
inactive: outcome (NIH3T3 [1]) | outcome (HACAT) | Potency (MCC-13) | Potency (MCC-26) | Potency (MKL-1) | Potency (MKL-2) | outcome (NIH3T3 [2]) | Potency (UISO) | Potency (WaGa)

O=C(CCCCCCCCC#CI)Oc1ccccc1
active: Potency (MKL-1) 13.3 µM | Potency (MKL-2) 9.44 µM | Potency (WaGa) 11.9 µM
inactive: max response (NIH3T3 [1]) 0.745% | outcome (HACAT) | outcome (HEK293T) | Potency (MCC-13) | Potency (MCC-26) | Potency (UISO)

O=C1Nc2cc(Cl)ccc2Oc2ccccc21
inactive: max response (NIH3T3 [1]) -1.14% | outcome (HACAT) | outcome (HEK293T) | Potency (MCC-13) | Potency (MCC-26) | Potency (MKL-1) | Potency (MKL-2) | Potency (WaGa)

CC1(C)OC(=O)Nc2ccc(Br)cc21
inactive: max response (NIH3T3 [1]) 3.48% | outcome (HACAT) | outcome (HEK293T) | Potency (MCC-13) | Potency (MCC-26) | Potency (MKL-1) | Potency (MKL-2) | Potency (UISO) | Potency (WaGa)

COC(=O)c1cc(Cl)c(NC(C)=O)cc1OC
inactive: outcome (NIH3T3 [1]) | outcome (HACAT) | Potency (MCC-13) | Potency (MCC-26) | Potency (MKL-1) | Potency (MKL-2) | outcome (NIH3T3 [2]) | Potency (UISO) | Potency (WaGa)

O=C(OCC(COC(=O)c1cccnc1)(COC(=O)c1cccnc1)COC(=O)c1cccnc1)c1cccnc1
inactive: outcome (NIH3T3 [1]) | outcome (HACAT) | Potency (MCC-13) | Potency (MCC-26) | Potency (MKL-1) | Potency (MKL-2) | outcome (NIH3T3 [2]) | Potency (UISO) | Potency (WaGa)
